# Source: PubChem BioAssay
# HP1b chromo inh: inhibitors of HP1-beta chromodomain binding to methylated histone tails. P83916. AlphaScreen HP1-beta / biotin-H3K9me3 peptide binding. Potency, µM (titrated, usually from 114 µM), for inactives: top-dose activity change, negative = inhibition, most hits filed as inhibitors. actives 0.56% (n = 390,000). AID 540317; further: nearly all actives have a fitted effect of over 70% in size
# Target sequence (P83916 whole entry, looked up): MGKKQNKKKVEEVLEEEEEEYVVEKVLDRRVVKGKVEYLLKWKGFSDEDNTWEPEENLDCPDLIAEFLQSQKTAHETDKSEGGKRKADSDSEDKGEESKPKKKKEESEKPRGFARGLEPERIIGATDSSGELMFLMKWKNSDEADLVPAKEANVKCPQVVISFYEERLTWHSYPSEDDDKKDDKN
#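 Compound inhibition of the preformed complex between 50 nM HP1-beta and 50 nM biotinylated H3K9me3 peptide was read by AlphaScreen. Buffer was PBS pH 7.4 with 0.01% Tween-20. Incubations ran 30 min at room temperature, with 10 ug/mL donor/acceptor beads.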
# BAZ2B block: BAZ2B (human) inhibition. AlphaScreen BAZ2B-H3K14Ac peptide displacement. Q9UIF8. actives 4.4% (n = 360,000). Potency, µM (series often up to 114 µM), without a hit: at the highest dose activity change, negative = inhibition, hits mostly inhibitors; further: on the % scale 0 is the no-effect control and ±100 the full control effect; nearly all actives have a fitted effect of over 60% in size
#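 Multi-concentration screen (max 110 uM) measuring displacement of acetylated histone H3 peptide from BAZ2B by AlphaScreen, using 50 nM protein, 50 nM peptide and 10 ug/mL streptavidin donor plus Ni-chelate acceptor beads.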
# JMJD2A Tudor inh: blocks the human JMJD2A Tudor domain. AID 504339. AlphaScreen JMJD2A-Tudor / H3K4me3 peptide binding. actives 4.4% (n = 390,000). Potency, µM (series often up to 114 µM), without a hit: at the highest dose activity change, negative = inhibition, actives largely listed as inhibitors. O75164; further: on the % scale 0 is the no-effect control and ±100 the full control effect; nearly all actives have a fitted effect of over 50% in size
# G9a inh: blocks human histone lysine methyltransferase G9a; Q96KQ7; G9a H3K9 monomethylation, AlphaScreen, 2 h; Potency, µM (doses to about 102 µM), for inactives: top-dose activity, negative = inhibition, hits mostly inhibitors; actives 8.8% (n = 350,000); AID 504332; further: on the % scale 0 is the no-effect control and ±100 the full control effect; nearly all actives have a fitted effect of over 75% in size
# Target sequence (Q96KQ7 913-1193 limits assumed): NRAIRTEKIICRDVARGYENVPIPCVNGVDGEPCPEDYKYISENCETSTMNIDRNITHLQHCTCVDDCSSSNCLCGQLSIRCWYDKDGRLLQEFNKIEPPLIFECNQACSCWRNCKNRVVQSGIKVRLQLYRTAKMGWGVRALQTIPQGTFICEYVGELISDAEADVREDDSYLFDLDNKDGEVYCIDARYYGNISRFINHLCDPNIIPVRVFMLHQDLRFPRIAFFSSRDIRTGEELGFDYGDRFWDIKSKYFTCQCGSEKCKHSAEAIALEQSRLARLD
#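 AlphaScreen detection with an anti-monomethyl H3K9 antibody quantified product after a 2 h room-temperature reaction containing 500 nM biotinylated H3K9 peptide, 20 µM SAM and 20 nM enzyme, which had been preincubated 15 min with compound.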
# GLS inh: inhibitors of human glutaminase (GLS); O94925; GLS enzymatic activity, qHTS titration; Potency, µM (series often up to 45.5 µM), for the others: at the highest dose activity change, negative = inhibition, actives largely listed as inhibitors; actives 0.21% (n = 410,000); AID 624170; further: on the % scale 0 is the no-effect control and ±100 the full control effect
#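 Human kidney-isoform GLS in 45 mM KH2PO4 pH 8.2, 0.02% Tween-20, with compound, started with 1mM L-Glutamine (added stock). Glutamate oxidase/HRP/Amplex red coupled fluorescence read at start and after 30 min at RT.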
# L3MBTL1 inh: blocks human L3MBTL1; Q9Y468; AlphaScreen L3MBTL1–H3K9me1 peptide binding; Potency, µM (titrated, usually from 57.1 µM), for the others: at the highest dose activity, negative = inhibition, most hits filed as inhibitors; actives 0.66% (n = 230,000); further: on the % scale 0 is the no-effect control and ±100 the full control effect; nearly all actives have a fitted effect of over 60% in size
#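 AlphaScreen proximity signal between nickel-chelate acceptor and streptavidin donor beads (final 10 ug/mL) reports binding of 50 nM L3MBTL1 to 75 nM biotin-H3 K9me1 peptide; complex incubated with compounds 30 min at room temperature; cefsulodin titration as control.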
# Numbers without * were called inactive; ? = inconclusive; . = not tested or not shown; ! = not active in a repeat; [ ] = remark or other dose. An excerpt weighted towards active compounds, which were near 10% of everything screened. The call rests on the fitted dose curve; in most records, active means well fitted curve in the direction sought with a large enough effect; inconclusive means small, poorly fitted or top-dose-only effect, or another doubt; inactive means no such curve, though single readings can be large; an effect the other way counts as inactive or inconclusive. Potency means the concentration at half of the fitted maximal effect.
SMILES,HP1b chromo inh,BAZ2B block,JMJD2A Tudor inh,G9a inh,GLS inh,L3MBTL1 inh
Cc1ccc(S(=O)(=O)NC(C)C(=O)N2CCOCCOCCOCC2)cc1 (stereo not given),-16%,12%,-5%,71µM*,-1%,.
Cc1cccc(Cc2c(C)nc3nc(SCc4ccccc4C)nn3c2C)c1,8%,10%,-13%,25%[59 µM],-15%,.
COc1ccc(S(=O)(=O)c2ccc(O)cc2)cc1,33%,1%,-6%[57.1 µM],-2%,0%,.
CCOc1ccc(-c2cnc(NCc3ccc(OC)cc3OC)n2C)cc1,?,?,28µM*,16µM*,7%,.
CCOC(=O)c1cn2nc(-c3ccc(OCC)cc3)cc2nc1C1CCN(C(=O)OC(C)(C)C)CC1,82%,5%,30%,17%,3%,.
CCCCN=C1NN=C(c2ccc(C)c(C)c2)CS1,?,-36%,-21%[11.4 µM],32µM*,0%,.
CCOc1ccccc1CNC(=O)c1ccc(NC(=O)N2CCSc3ncccc32)cc1,38%,-17%,3%,-5%[59 µM],2%,.
O=C(Cc1ccc(F)cc1)Nc1nnc2n1CCS2,6%[57 µM],56µM*,?,10µM*,-16%,.
OC[C@H](S)CS,.,.,.,1µM*,2%,.
O=C1c2cc(S(=O)(=O)N3CCOCC3)ccc2-c2ccc(S(=O)(=O)N3CCOCC3)cc21,28%,.,-26%,.,.,.
CN(C)c1ccc(N=Nc2ccccc2C(=O)OCC(=O)N(C)C2CCCCC2)cc1,-24%,8.9µM*,?,20µM*,0%,28µM*
Cc1ccccc1NC(=O)CN1C(=O)S/C(=C\c2ccc(-c3cc(C(=O)O)ccc3C)o2)C1=O,40µM*,14µM*,22µM*,5µM*,-10%,?
COc1ccc2ccccc2c1C1CC(=O)N2CN(Cc3ccco3)CSC2=C1C#N (stereo not given),?,-27%,?,0.56µM*,-1%,-5%
CCCCCCCCCCCCCCCCCCNC(=O)OCC(COP(=O)([O-])OCC[n+]1ccsc1)OC (stereo not given),.,.,.,21µM*,.,.
C=CCNCc1cccn1-c1sc2c(c1C#N)CCCC2,?,?,3.2µM*,?,3%,.
NC(=O)c1cc[n+](CC2=C(C(=O)[O-])N3C(=O)[C@@H](NC(=O)Cc4cccs4)[C@@H]3SC2)cc1,.,.,.,7.9µM*,-12%[20 µM],.
CC(C)CC(=O)Nc1c(C(=O)N2CCN(c3ccccc3F)CC2)oc2ccccc12,12%,?,?,-29%[59 µM],-11%,.
COc1cccc(N2CCN(c3ccc(N4C(=O)CCC4=O)cc3[N+](=O)[O-])CC2)c1,-20%,?,?,50µM*,4%,.
COc1cc(-c2noc(-c3ccc(N(C)C)c([N+](=O)[O-])c3)n2)cc(OC)c1OC,24%,-1%,-16%,-30%[59 µM],-4%,.
CC(=O)N1c2ccc(S(=O)(=O)NCC3CCC(C(=O)Nc4cc(C)ccc4C)CC3)cc2CC1C (stereo not given),11%,2%,-13%,-6%[59 µM],4%,.
CC(C)CNC(=O)CSc1nnc2ccccn12,45%,-7%,-3%,45µM*,0%,.
CCCn1nc(C(=O)Oc2ccc3c(C)cc(=O)oc3c2)c2ccccc2c1=O,32%,-3%,-10%,14µM*,-4%,6%
COc1ccc(CNC(=S)Nc2ccc3nc(N4CCN(C)CC4)cc(C)c3c2)cc1,-10%,?,?,45µM*,-1%,.
COc1ccc(N=CC=C2OC(C)(C)C(C)(C)O2)cc1OC,40%,?,-26%,32µM*,2%,-3%
COC(=O)c1ccc(NC(=O)CCn2cccn2)cc1,43%,2%,2%,9%[59 µM],-5%,.
SMILES,HP1b chromo inh,BAZ2B block,JMJD2A Tudor inh,G9a inh,GLS inh,L3MBTL1 inh
CN(C)CCCN1c2ccccc2Sc2ccc(Cl)cc21,?,40µM*,20µM*,71µM*!,-2%,-21%
O=C(Cn1c2ncccc2c(=O)n1-c1ccccc1)Nc1cccc(C(F)(F)F)c1,34%,6%,0%,34%[59 µM],2%,.
COc1cccc(CSc2nc(-c3ccccc3F)nc3c2Cc2c(CO)cnc(C)c2O3)c1,46%,-14%,1%,-5%[59 µM],1%,.
Nc1nonc1-c1nc2ccccc2n1CC(=O)N/N=C/c1ccc(-c2cccc(C(=O)O)c2)o1,50µM*,20µM*,40µM*,7.9µM*,-12%,?
COc1ccc(S(=O)(=O)n2nc(-c3ccco3)nc2NCc2ccc(N(C)C)cc2)cc1,-26%,25µM*,13µM*,11µM*,4%,.
O=C(O)Cn1c(-c2ccccc2)nc2ccccc21,-1%,-32%,21%[11.4 µM],40µM*,-1%,5%
Oc1ccc(Br)cc1/C=N/Nc1ncc(-c2ccccc2)cn1,33%,-14%,-24%,17%,0%,1%
O=C1OC(c2ccccc2)=C/C1=C/c1cccs1,-8%,10µM*,?,13µM*,-6%,-24%
CCN(C(=O)C1CCN(S(=O)(=O)c2ccc3c(c2)CCCN3C(=O)C2CCC2)CC1)c1cccc(C)c1,4%[57 µM],-11%,-30%,-8%[59 µM],-14%,.
COc1ccc(C2Nc3ccccc3C(=O)N2Cc2ccco2)cc1COc1ccc(N)cc1 (stereo not given),.,.,22µM*,.,.,.
Cc1cccc(C)c1OCc1nc2c3c(-c4ccccc4)c(-c4ccccc4)oc3ncn2n1,45%,0%,5%,-1%[59 µM],1%,.
Cc1cccnc1NC(=O)CNC(=O)c1cccs1,18%,11%,-8%,8%[0.501 µM],-3%,3%
CN(C)CCCN(C(=O)c1ccco1)c1nc2ccc(Br)cc2s1,16%,.,-21%,?,-3%,.
O=C(NC1CC1)c1cc(=S)[nH]c2ccccc12,0%,.,18µM*,.,-26%,46%
CC(C)c1ccc(-c2c(C#N)c(N)nc(SCC(=O)N3CCCCCC3)c2C#N)cc1,47%,?,-1%,-2%,-12%,.
